High-throughput results from PubChem.
Pf growth 48h = inhibits P. falciparum growth in the first generation, 48 h. AID 504832. Potency, µM (titrated, usually from 28.7 µM), without a hit: at the top dose activity change, negative = inhibition, actives largely listed as inhibitors. 310,000 tested, 5.9% active. P. falciparum luciferase growth in erythrocytes, 48 h; also: potency is read from the fitted curve at half-maximal effect; % is scaled to controls: 0 for no effect and ±100 for the full control effect
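In quantitative HTS format, infected erythrocytes bearing luciferase-reporter parasites were treated for a single generation at 37 C. Luminescence after adding detection reagent served as the growth measure.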
HCMV antiviral = human cytomegalovirus inhibition; HFF cells, HCMV-luciferase reporter, 72 h; stronger effect = lower value; activity change, negative = inhibition, % at 57.5 µM; 410,000 tested, 4.5% active; AID 1259415; in the data active = activity change below about -60%; inconclusive = no clear call, values can overlap the other calls; inactive = above about -39%; also: % is scaled to controls: 0 for no effect and ±100 for the full control effect
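Inhibition of viral replication was scored as loss of reporter luminescence in HFFs infected with HCMV-luciferase (MOI 1 PFU/cell) for 72 h; compounds tested at 2 doses, normalized to buffer and Salinomycin controls.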
Shiga toxin inh = inhibitors of Shiga toxin in Vero cells | AID 2315 | Vero cells, Shiga toxin protein synthesis inhibition reporter | inhibition, % at 38.7 µM | 290,000 tested, 9.2% active; in the data active = inhibition mostly above about 28%, no sharp cut-off; inactive = mostly below about 43%; also: 0% is about no effect
CHX counter = counter-screen for Shiga toxin inhibitors: cycloheximide protein synthesis inhibition. cell reporter, cycloheximide protein synthesis inhibition counterscreen. max response, %. 300,000 tested, 12% active. AID 2314; in the data active = max response mostly above about 13%, no sharp cut-off; inactive = mostly below about 14%; also: read at 38.3 µM for the half of the compounds with a filed dose; 0% is about no effect
Pf growth 96h = P. falciparum growth inhibition at 96 hours | P. falciparum luciferase reporter growth, 96 h | Potency, µM (top dose mostly 28.7 µM), for the others: top-dose activity change, negative = inhibition, usual class: inhibitors | 320,000 tested, 6.9% active | AID 504834; also: potency is read from the fitted curve at half-maximal effect; % is scaled to controls: 0 for no effect and ±100 for the full control effect
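Erythrocytes infected with luciferase-expressing P. falciparum were dispensed at 2% hematocrit and 0.05% parasitemia (final), then incubated with compounds 96 hours at 37 C in 5% CO2. Luminescence after detection reagent addition reported growth.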
Numbers without * were called inactive; ? = inconclusive; nt = no result given; + = active, no number. A selection: hits, their analogues and other compounds. The true share with any hit is near 20%. Unless noted, calls follow the shape of the dose curve; as a rule, active = well fitted inhibition curve with a large enough effect; inconclusive = small, poorly fitted or top-dose-only effect, or another doubt; inactive = no such curve, though single readings can be large or run the other way.

SMILES	Pf growth 48h	HCMV antiviral	Shiga toxin inh	CHX counter	Pf growth 96h
CCN(CC)c1nc(C=Cc2ccc(N(C)C)cc2)c2nccnc2n1	nt	-25	nt	nt	nt
CCOC(=O)C1CCCN(C(=O)c2ccccc2Oc2ccccc2)C1 (stereo not given)	-17%	19	21	2	1.3µM*
CCCc1cc(NC(=O)COC(=O)c2nccnc2N)n(-c2ccccc2)n1	4%	-104*	nt	nt	18%
O=C(COc1ccc(F)cc1)Nc1ccc(C(=O)OCc2cc(=O)n3nc(C4CC4)sc3n2)cc1	nt	7	nt	nt	nt
O=C1CN(C(=O)c2ccc(S(=O)(=O)N3CCCCC3)cc2)C(c2ccc(F)cc2)c2cc(F)ccc2N1 (stereo not given)	nt	0	nt	nt	nt
C[C@@H](C(=O)Nc1cccc(S(=O)(=O)N2CCOCC2)c1)N1C(=O)C2CC=CCC2C1=O (stereo not given in full)	13%	-15	-2	-3	?
Cc1ccc(C(=O)Nc2ccon2)cc1S(=O)(=O)N1CCOCC1	0%	28	-16	-2	nt
COc1ccc(C2C=C(c3ccc(Cl)cc3)Nc3nc(-c4ccc(Cl)cc4)nn32)cc1 (stereo not given)	nt	-101*	nt	nt	nt
CCOC(=O)N1CCN(c2c(NCCCN(C)c3ccccc3)c(=O)c2=O)CC1	nt	-75*	-20	-6	18%
COc1ccc(OCCN2C(=O)c3ccccc3C2=O)c([N+](=O)[O-])c1	23%	-25	62*	96*	48%
O=S(=O)(c1ccc2c(c1)nc(COc1ccc(Cl)cc1)n2CC1CCCO1)N1CCOCC1 (stereo not given)	?	-21	-12	-5	12µM*
Cc1cc(NC(=O)CSc2nc3ccsc3c(=O)n2CCCCC(=O)O)no1	12%	23	6	-7	4.7µM*
Nn1cnnc1SCC(=O)Nc1ccc(C2CCCCC2)cc1	113%	4	81*	50*	-22%
CSc1ccc(CN(C)CC(=O)NCc2ccccc2)cc1	19%	-63*	-15	7	-2%
CCOC(=O)N1CCN(CC(O)COc2ccccc2C(C)(C)C)CC1 (stereo not given)	-3%	-2	23	1	18%
CCc1ccc(NC(=O)c2ccc3nc(N)sc3c2)cc1	32%	30	68*	62*	nt
O=C(NCc1ccco1)c1ccccc1NS(=O)(=O)c1ccc2c(c1)OCCO2	17µM*	7	22	2	nt
O=C(Nc1ccc(Br)cc1)C1CCCN1S(=O)(=O)c1cccs1 (stereo not given)	nt	?	3	-4	3.7µM*
COc1cc(/C=C2\OC(=O)c3c(OC)cccc32)ccc1O	nt	292	100*	79*	?
CCn1c(N)c(C(=O)NCC2CCCO2)sc1=S (stereo not given)	52%	13	19	12	4%
O=C(NCc1ccc(F)cc1)Nc1ccccc1	79%	64	79*	37*	0%
C#CCOCCOCCOCCNc1nc(N2CCN(C(=O)CCCCCCCCCCNC(=O)[C@H](CCCCN)n3cc(C)nn3)CC2)nc(N2CCN(C(=O)CCCCCCCCCCNC(=O)[C@H](CCCCN)n3cc(CCCC(=O)O)nn3)CC2)n1	10µM*	nt	nt	nt	?
CC(C)C[C@@H]1CC2=C(C(=O)OC(C)(C)O2)[C@H](c2ccc(Cl)cc2)O1	nt	-9	nt	nt	nt
CSc1sc(C(=O)NC(=O)NCc2ccncc2)c(C)c1-c1ccon1	0%	-29	-10	4	-10%
CC(Cl)OC(=O)Nc1cccc2cccnc12 (stereo not given)	nt	nt	-13	1	nt
SMILES	Pf growth 48h	HCMV antiviral	Shiga toxin inh	CHX counter	Pf growth 96h
CCN(CC(=O)NCc1cccs1)C(=O)/C=C/c1ccc(F)cc1	nt	11	nt	nt	nt
COc1ccc(NC(=O)c2ccccc2NC(=O)C2CCCO2)cc1 (stereo not given)	126%	47	49*	24*	nt
O=C(NCc1ccc(Cl)cc1)Nc1ccc(F)cc1	23%	6	29	49*	?
Cc1c(C(=O)Nc2ccc3c(c2)OCCO3)cnn1C	229%	-5	78*	48*	?
O=C(c1cc(COc2cccc(C(F)(F)F)c2)on1)N1C[C@@H]2CCC[C@H]1C2	?	-11	77*	34*	25%
O=C(/C=C/c1ccccc1)N1CCC(c2ccccc2)C1 (stereo not given)	173%	59	74*	59*	-26%
CC(=O)c1ccc(N2CCN(C(=S)Nc3ccccc3F)CC2)cc1	?	-3	-4	-1	?
O=C(N/N=C/c1ccc(Sc2ccccn2)o1)c1cccc([N+](=O)[O-])c1	-18%	-9	8	-1	?
CSc1ccc(NS(=O)(=O)c2ccc(-n3cnnn3)cc2)cc1	?	-4	-21	5	?
COc1ccc(/C=N/NC(=O)CCn2nnc3ccccc32)cc1	2%	?	53*	20*	22%
COc1cc(C2/C(=C(\O)c3ccc4c(c3)OCCO4)C(=O)C(=O)N2Cc2ccco2)cc(OC)c1OC (stereo not given)	-3%	-35	-12	1	?
CC(=O)Nc1ccc(C2=NNC(=Nc3ccc(S(=O)(=O)N4CCOCC4)cc3)SC2)cc1	?	-36	-2	-1	12µM*
O=C1C(=O)N(Cc2cccnc2)C(c2ccccn2)/C1=C(/O)c1ccc(F)cc1 (stereo not given)	33%	1	24	13	?
Cc1ccc(OCc2cc(C(=O)N(C)Cc3cc(C4CC4)n[nH]3)no2)cc1C	-5%	?	32	9	-6%
CCCn1c(NC(=O)c2ccco2)nc2ccccc21	?	?	-13	10	43%
Nc1c2c(nc3sc4c(c13)CCCCC4)CCCC2	?	-71*	137*	62*	18%
COc1ccc(C(CNC(=O)c2cccc3cccnc23)N(C)C)cc1 (stereo not given)	-9%	44	-6	5	?
Cc1ccc(C(=O)NCC(=O)NCC(c2cccs2)N2CCOCC2)cc1 (stereo not given)	?	8	nt	nt	-1%
CCOC(=O)[C@]12Cc3cc(Cl)ccc3[C@H]1N(Cc1ccccc1)C(=O)c1cc(OC)ccc12	nt	-106*	nt	nt	nt
Cc1cccc(/C(N)=N/OC(=O)N2CCOCC2)c1	?	-74*	101*	24*	2.6µM*
COc1ccc(CCNC(=O)c2ccc(N3CCCC3=O)cc2)cc1OC	-22%	22	-11	-2	4%
CCCCN(C(=O)Cc1coc2cc(C)c(C)cc12)c1c(N)n(Cc2ccccc2)c(=O)[nH]c1=O	?	12	nt	nt	?
O=c1cc(-c2ccccc2)n(S(=O)(=O)c2ccccc2)o1	5%	5	-9	16*	nt
Cc1nc2sccn2c(=O)c1S(=O)(=O)N1CCN(c2cccc(C(F)(F)F)c2)CC1	?	?	-3	1	10µM*
Cc1cccc(CNS(=O)(=O)c2ccc(-c3coc(C)n3)cc2)c1	nt	-6	nt	nt	nt
CN(CCCC1CCCC1)C(=O)c1cc(COc2c(F)cccc2F)on1	0%	4	-5	-3	?
COCCN(C(=O)COC(=O)c1ccccc1Nc1ccccc1)c1c(N)n(Cc2ccccc2)c(=O)[nH]c1=O	?	-21	nt	nt	9.3µM*
Cc1ccc(OCC(=O)NCc2cccs2)cc1	37%	6	29*	27*	nt
Cc1ccc(N2CCN(C(=S)c3ccc(N(C)C)cc3)CC2)cc1	?	-2	+	59*	29%
O=C(Nc1ccccc1N1CCOCC1)c1cccc2ccccc12	nt	-32	nt	nt	nt
